Experimental data reported in PubChem BioAssay AID1159577 (Broad Institute, 2015).
The whole screen tested about 1,300 compounds, of which about 240 (18%) were called active. Not shown: some 8% with an inconclusive outcome. The list is a sample of the results. Results with a measured potency or affinity are listed apart. Unmarked numbers belong to inactive results. The rule behind the calls is not given here.

Experiment: toxicity to human hepatoma HepG2 cells – cell-based, cherry-picked samples, cytotoxicity control, dose response (AID 1159577);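 note: 0% = neutral control wells and -100% = positive control wells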
Conditions: HepG2 cytotoxicity counterscreen, plate reader; series mostly up to 19.5 µM; activity change, negative = cytotoxicity: at the top concentration

Compound	activity change, negative = cytotoxicity
N#C[C@@H]1[C@@H](c2ccccc2C2=CCCC2)[C@H](CO)N1C(=O)C1CC1	-21.1% [at 18 µM]
COc1ccc(NC(=O)N2CCCCN3[C@@H](CO)[C@H](c4ccc(C#Cc5ccccn5)cc4)[C@@H]3C2)cc1	15.3%
O=C(Nc1cccc(F)c1)N1CCCCN2[C@H](CO)[C@H](c3ccc(C#Cc4ccccc4)cc3)[C@@H]2C1	0.219%
O=C(Nc1ccccc1)N1CCCCN2[C@@H](CO)[C@H](c3ccc(C#Cc4cccnc4)cc3)[C@@H]2C1	16.9%
O=C(Nc1ccccc1)N1CCCCN2[C@H](CO)[C@H](c3ccc(C#Cc4ccccc4)cc3)[C@@H]2C1	15%
COc1ccc(NC(=O)N2CCCCN3[C@H](CO)[C@H](c4ccc(C#CCC(C)C)cc4)[C@@H]3C2)cc1	11.6%
O=C(Nc1cccc(F)c1)N1CCCCN2[C@@H](CO)[C@H](c3ccc(C#Cc4cccnc4)cc3)[C@@H]2C1	-13.2%
COc1ccc(C#Cc2ccc3c(c2)[C@H]2[C@H](CCN2C(=O)c2ccccn2)[C@@H](CO)N3)cc1	-7.07%
COc1ccc(NC(=O)N2CCC3(CC2)CN(C(=O)C2CCC2)[C@H](CO)c2c3c3ccc(OC)cc3n2C)cc1	-1.36%
C[C@@H]1CN([C@H](C)CO)C(=O)c2c(c3ccccc3n2C)-c2ccccc2CO[C@H]1CN(C)S(=O)(=O)c1ccc(C(F)(F)F)cc1	18%
C[C@@H]1CN([C@@H](C)CO)C(=O)c2c(c3ccccc3n2C)-c2ccccc2CO[C@H]1CN(C)C(=O)Cc1ccccc1	-7.33%
CCC(=O)N1CC2(C1)[C@@H](c1ccc(-c3cccc(OC)c3)cc1)[C@@H](CO)N2C(C)=O	-16.1%
CO[C@H]1CN(C)C(=O)c2cc(NC(=O)C3CC3)ccc2OC[C@H](C)N(Cc2cc(F)ccc2F)C[C@@H]1C	32%
COc1ccc(S(=O)(=O)Nc2ccc3c(c2)CC(=O)N([C@@H](C)CO)C[C@H](C)[C@H](CN(C)S(=O)(=O)c2ccc(C)cc2)O3)cc1	7.4%
Cc1ccc(S(=O)(=O)N(C)C[C@H]2OCc3ccccc3-c3c(n(C)c4ccccc34)C(=O)N([C@@H](C)CO)C[C@H]2C)cc1	-5.12% [at 21 µM]
COc1ccc(NC(=O)N2CCCCN3[C@H](CO)[C@H](c4ccc(C#Cc5ccccc5)cc4)[C@@H]3C2)cc1	-6.2%
COc1ccc(C#Cc2ccc([C@H]3[C@H]4CN(C(=O)Nc5ccccc5)CCCCN4[C@H]3CO)cc2)cc1	0.362%
COc1ccc(NC(=O)Nc2ccc3c(c2)[C@H]2C[C@H](CC(=O)N4CCc5ccccc5C4)O[C@H](CO)[C@H]2O3)cc1	17.4%
COc1ccccc1-c1cccc(-c2nc(C(=O)Nc3nccs3)cc3c2[C@H](CCO)N(C(=O)CC2CC2)C3)c1	30.2%
CO[C@H]1CN(C)C(=O)c2cc(NS(=O)(=O)c3ccccc3C)ccc2OC[C@H](C)N(C)C[C@H]1C	-7.94%
CC(C)(O)C#Cc1ccc([C@H]2[C@H](CO)N3CCCCN(C(=O)c4ccc(F)cc4)C[C@@H]23)cc1	21.6%
COc1ccc2c3c(n(C)c2c1)[C@H](CO)N(CC1CC1)CC31CN(C(=O)c2ccc3c(c2)OCO3)C1	1.85%

Compound	activity change, negative = cytotoxicity
CO[C@@H]1CN(C)C(=O)c2ccc(NC(=O)C3CCC3)cc2OC[C@@H](C)N(CC2CCCCC2)C[C@H]1C	-6.63%
CO[C@@H]1CN(C)C(=O)c2cc(NC(=O)c3ccccc3F)ccc2OC[C@H](C)N(C(=O)c2ccccc2F)C[C@@H]1C	14.7%
C[C@H](CO)N1C[C@H](C)[C@@H](CN(C)C(=O)Nc2cccc3ccccc23)Oc2ccc(NC(=O)Cc3cn(C)c4ccccc34)cc2C1=O	-4.27%
C[C@H](CO)N1C[C@H](C)[C@@H](CN(C)S(=O)(=O)c2ccc(C(F)(F)F)cc2)OCc2ccccc2-c2c(n(C)c3ccccc23)C1=O	0.059% [at 21 µM]
N#C[C@@H]1[C@H](c2ccccc2-c2cccc(F)c2)[C@@H](CO)N1C(=O)C1CCCC1	17.6%
CC(C)(C)[S@@](=O)N1Cc2cc(C(=O)N[C@@H]3CCN(Cc4ccccc4)C3)nc(-c3cccc(-c4cccnc4)c3)c2[C@H]1CCO	22.2%
COCc1cn([C@@H]2C[C@@H]3O[C@H](CO)CC[C@@H]3O[C@@H]2CCc2ccc(-c3ccc(OC)cc3)cc2)nn1	-7.81%
CCCNC(=O)Nc1ccc2c(c1)C(=O)N(C)C[C@@H](OC)[C@H](C)CN(C(=O)C1CCOCC1)[C@@H](C)CO2	14.2%
COc1ccc(NC(=O)N(C)C[C@@H]2Oc3cc(-c4ccc(C)cc4)ccc3S(=O)(=O)N([C@H](C)CO)C[C@@H]2C)cc1	-9.12%
C[C@H]1CN([C@@H](C)CO)S(=O)(=O)c2ccc(C#Cc3ccccc3)cc2O[C@@H]1CN(C)S(=O)(=O)c1cn(C)cn1	-20.3%
COc1cccc(CN2CCCCN3[C@H](CO)[C@@H](c4ccc(C#Cc5cccnc5)cc4)[C@@H]3C2)c1	-16.5%
COc1ccc(NC(=O)N2CCCCN3[C@H](CO)[C@H](c4ccc(C#Cc5ccccn5)cc4)[C@@H]3C2)cc1	-5.37%
O=C(Nc1ccccc1)N1CCCCN2[C@H](CO)[C@H](c3ccc(C#Cc4cccnc4)cc3)[C@@H]2C1	-11.5%
C[C@@H]1CN([C@H](C)CO)C(=O)c2c(c3ccccc3n2C)-c2ccccc2CO[C@@H]1CN(C)C(=O)[C@H](C)c1ccccc1	-3.8%
C[C@@H]1CN([C@H](C)CO)C(=O)c2ccccc2-c2ccccc2CO[C@H]1CN(C)C(=O)Nc1cccc(Cl)c1Cl	-0.614% [at 21 µM]
C[C@H](CO)N1C[C@H](C)[C@H](CN(C)Cc2ccc(Oc3ccccc3)cc2)Oc2c(NC(=O)c3nc4ccccc4s3)cccc2C1=O	11.9%
C[C@H](CO)N1C[C@H](C)[C@H](CN(C)S(=O)(=O)c2cccs2)Oc2ccc(NC(=O)Cc3cn(C)c4ccccc34)cc2C1=O	-0.395%
COc1ccc(C#Cc2ccc3c(c2)O[C@H](CN(C)S(=O)(=O)c2ccccc2F)[C@@H](C)CN([C@H](C)CO)S3(=O)=O)cc1	0.364%
CC(C)(C)[S@@](=O)N1Cc2cc(C(=O)NCCN3CCCC3)nc(-c3cccc(-c4ccc(C#N)cc4)c3)c2[C@H]1CCO	-19.4% [at 21 µM]
COCC(=O)Nc1ccc2c(c1)C(=O)N(C)C[C@H](OC)[C@H](C)CN(Cc1cc(F)ccc1F)[C@@H](C)CO2	15.5%
COc1ccccc1CNC(=O)C[C@H]1C[C@H]2c3cc(NC(=O)Cc4ccncc4)ccc3O[C@H]2[C@H](CO)O1	-27.4%
C[C@@H]1CN([C@@H](C)CO)C(=O)c2c(c3ccccc3n2C)-c2ccccc2CO[C@H]1CN(C)C(=O)Nc1ccccc1C(F)(F)F	-28.3% [at 21 µM]

Compound	activity change, negative = cytotoxicity
C[C@H]1CN([C@@H](C)CO)C(=O)c2c(c3ccccc3n2C)-c2ccccc2CO[C@@H]1CN(C)C(=O)Nc1cccc(C(F)(F)F)c1	2.5% [at 21 µM]
C[C@H]1CN([C@@H](C)CO)C(=O)c2c(c3ccccc3n2C)-c2ccccc2CO[C@@H]1CN(C)Cc1ccc(-c2ccccc2)cc1	-16.6%
C[C@H](CO)N1C[C@H](C)[C@H](CN(C)S(=O)(=O)c2ccc(C(F)(F)F)cc2)OCc2ccccc2-c2c(n(C)c3ccccc23)C1=O	-5.43%
C[C@H]1CN([C@@H](C)CO)C(=O)c2c(c3ccccc3n2C)-c2ccccc2CO[C@@H]1CN(C)C(=O)Cc1ccccc1	8.45% [at 21 µM]
C[C@H](CO)N1C[C@H](C)[C@@H](CN(C)Cc2ccc(-c3ccccc3)cc2)OCc2ccccc2-c2c(n(C)c3ccccc23)C1=O	-24%
COc1ccc(S(=O)(=O)N2CCC3(CC2)CN(Cc2ccncc2)[C@@H](CO)c2[nH]c4cc(OC)ccc4c23)cc1	-20.5%
COc1ccccc1NC(=O)Nc1ccc2c(c1)OC[C@@H](C)N(Cc1ccccc1Cl)C[C@@H](C)[C@H](OC)CN(C)C2=O	-3.52%
CCCN(C)C[C@@H]1Oc2cc(C#Cc3cccnc3)ccc2S(=O)(=O)N([C@@H](C)CO)C[C@H]1C	10.7%
COc1ccc2c3c([nH]c2c1)[C@H](CO)N(Cc1cc(F)ccc1F)CC31CCN(C(=O)C2CCC2)CC1	8.9%
C[C@H](CO)N1C[C@H](C)[C@H](CN(C)C(=O)NC2CCCCC2)OCc2ccccc2-c2c(n(C)c3ccccc23)C1=O	8.48%
CO[C@H]1CN(C)C(=O)c2cc(NC(=O)c3ccccc3F)ccc2OC[C@H](C)N(C(=O)c2ccccc2F)C[C@H]1C	-15.7%
CCC(=O)N1CC2(C1)CN(Cc1cccc(Cl)c1)[C@H](CO)c1c2c2ccc(OC)cc2n1C	0.885% [at 21 µM]
N#C[C@@H]1[C@H](c2ccccc2-c2ccccc2F)[C@H](CO)N1C(=O)C1CCOCC1	-0.432%
N#C[C@@H]1[C@@H](c2ccccc2C2=CCCC2)[C@@H](CO)N1C(=O)NC1CCCC1	1.93%
COc1cccc(CNC(=O)c2cc3c(c(-c4cccc(-c5ccncc5)c4)n2)[C@H](CCO)N([S@@](=O)C(C)(C)C)C3)c1	15.6%
COc1cccc(-c2cccc(-c3nc(C(=O)NCc4ccc(Oc5ccccc5)cc4)cc4c3[C@@H](CCO)N(S(=O)C(C)(C)C)C4)c2)c1 (stereo not given in full)	17.5%
CN(C)C(=O)c1cccc(-c2cccc(-c3nc(C(=O)NC4CCCCC4)cc4c3[C@@H](CCO)N([S@](=O)C(C)(C)C)C4)c2)c1	-15.1% [at 21 µM]
CC(C)(C)S(=O)N1Cc2cc(C(=O)NCc3ccc(Oc4ccccc4)cc3)nc(-c3cccc(-c4cccc(F)c4)c3)c2[C@@H]1CCO (stereo not given in full)	6.7%
C[C@H]1CN([C@@H](C)CO)C(=O)c2c(c3ccccc3n2C)-c2ccccc2CO[C@H]1CN(C)S(=O)(=O)c1ccc(C(F)(F)F)cc1	-0.676% [at 21 µM]
COCC(=O)N1[C@H](C#N)[C@@H](c2ccccc2-c2ccccc2)[C@H]1CO	-10.6%
COc1ccc2c3c(n(C)c2c1)[C@@H](CO)N(C(=O)c1ccc(F)cc1)CC31CN(C(=O)Nc2ccc(F)cc2)C1	25.7%
